Results from PubChem BioAssay (NCI).
The panel holds about 83,000 compounds, 20% with a hit somewhere; the sample as a whole holds those more often.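 Negative percent growth values reflect cell death: -40 means 40% of the cells present at the start died, and -100 means all died.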 Values without a mark were called inactive. Activity calls are given as the source filed them. Rule for the calls: active = growth percent below 10; inactive = the rest.

Columns and labels:
Assay in all cases: NCI-60 one-dose screen, 48 h (100 = growth as untreated, 0 = no growth, -100 = all killed)
Details in all cases: 10 µM unless noted
[1] = test system: HCT-15 colon
[2] = test system: HT29 colon
[3] = test system: SNB-75 CNS
[4] = test system: SNB-19 CNS
[5] = test system: U251 CNS
[6] = test system: PC-3 prostate
[7] = test system: SK-MEL-5 melanoma
[8] = test system: UACC-62 melanoma
[9] = test system: LOX IMVI melanoma
[10] = test system: SK-MEL-28 melanoma
[11] = test system: SK-MEL-2 melanoma
[12] = test system: EKVX NSCLC
[13] = test system: SN12C renal
[14] = test system: UO-31 renal
[15] = test system: TK-10 renal
[16] = test system: ACHN renal
[17] = test system: CAKI-1 renal
[18] = test system: A498 renal
[19] = test system: CCRF-CEM leukemia
[20] = test system: MOLT-4 leukemia

O=C(CCl)n1nnnc1Cc1ccccc1
growth [1]: 102%
growth [2]: 95.6%
growth [3]: 84.9%
growth [4]: 96.4%
growth [5]: 90.3%
growth [6]: 94.7%
growth [7]: 109%
growth [8]: 89.5%
growth [9]: 87%
growth [10]: 110%
growth [11]: 86.9%
growth [12]: 105%
growth [13]: 92.2%
growth [14]: 74.3%
growth [15]: 88.1%
growth [16]: 95.1%
growth [17]: 92.4%
growth [18]: 109%
growth [19]: 86.3%
growth [20]: 94.2%

COc1ccc(/C=N/NC(=O)CN2CCN(c3cc4c(cc3F)c(=O)c(C(=O)O)cn4C3CC3)CC2)cc1O
growth [1]: 109%
growth [2]: 96.1%
growth [3]: 106%
growth [4]: 94.4%
growth [5]: 95.3%
growth [6]: 93%
growth [7]: 89.8%
growth [8]: 97.6%
growth [9]: 97.9%
growth [10]: 109%
growth [11]: 94.1%
growth [12]: 112%
growth [13]: 99.1%
growth [14]: 94.6%
growth [15]: 89.6%
growth [16]: 106%
growth [17]: 111%
growth [18]: 104%
growth [19]: 92.7%
growth [20]: 82.7%

COc1ccc2c(O)c(/C=C3\N=Nc4nc(C)ccc43)oc2c1CC1CCNCC1
growth [1]: 93.3%
growth [2]: 31.6%
growth [3]: 25.2%
growth [4]: 57.5%
growth [5]: 21.4%
growth [6]: 69.2%
growth [7]: 81.1%
growth [8]: -26.3% (active)
growth [9]: 5.08% (active)
growth [10]: -68.4% (active)
growth [11]: 95.5%
growth [12]: 63.4%
growth [13]: 60.3%
growth [14]: 70.6%
growth [15]: 79.1%
growth [16]: 69.2%
growth [17]: 83.1%
growth [18]: 44.7%
growth [19]: 63.3%
growth [20]: 48.1%

CC[C@]1(O)CC2CN(CCc3c([nH]c4ccccc34)C(C(=O)OC)(c3cc4c(cc3OC)N(C=O)[C@H]3[C@@](O)(C(=O)OC)[C@H](OC(C)=O)[C@]5(CC)[C@@H]6C[C@@H]6CN6CC[C@]43[C@@H]65)C2)C1 (stereo not given in full)
growth [1]: 15.5%
growth [2]: -21.1% (active)
growth [3]: 10.8%
growth [4]: 37.5%
growth [5]: 6.57% (active)
growth [6]: 17.9%
growth [7]: -49.4% (active)
growth [8]: 37.2%
growth [9]: 26.6%
growth [10]: 69.5%
growth [11]: 11.6%
growth [12]: 43.4%
growth [13]: 30.1%
growth [14]: 31.1%
growth [15]: 50%
growth [16]: 30.9%
growth [17]: 32.1%
growth [18]: -20% (active)
growth [19]: 13.6%
growth [20]: 13.1%

O=C(/C=C/C12c3ccccc3C(c3ccccc31)C1C(=O)NC(=O)C12)c1ccncc1 (stereo not given)
growth [1]: 4.66% (active)
growth [2]: 12.1%
growth [3]: 13.7%
growth [4]: 14.5%
growth [5]: 7.81% (active)
growth [6]: 20.8%
growth [7]: 27.6%
growth [8]: 23.4%
growth [9]: -10.7% (active)
growth [10]: 24.7%
growth [11]: 46.6%
growth [12]: 80.6%
growth [13]: 7.85% (active)
growth [14]: 26.5%
growth [15]: 17.5%
growth [16]: 23.7%
growth [17]: 43.9%
growth [18]: 87.4%
growth [19]: -12.7% (active)
growth [20]: 1.28% (active)

Cc1ccc(-c2nc(SCC(=O)c3ccc(C#N)cc3)[nH]c(=O)c2C#N)cc1
growth [1]: 105%
growth [2]: 97.9%
growth [3]: 87.5%
growth [4]: 106%
growth [5]: 100%
growth [6]: 104%
growth [7]: 114%
growth [8]: 99.2%
growth [9]: 92.9%
growth [10]: 103%
growth [11]: 104%
growth [12]: 113%
growth [13]: 108%
growth [14]: 76.7%
growth [15]: 99.7%
growth [16]: 96.1%
growth [17]: 93.4%
growth [18]: 105%
growth [19]: 114%
growth [20]: 110%

Cn1cc(-c2nc3c(F)cc4[nH]ncc4c3c3c2CCCC3)c(C(F)F)n1
growth [1]: 66.6%
growth [2]: 68.4%
growth [3]: 57.6%
growth [4]: 71.2%
growth [5]: 80.5%
growth [6]: 29%
growth [7]: 65.4%
growth [8]: 51.9%
growth [9]: 62.6%
growth [10]: 80.8%
growth [11]: 76.7%
growth [12]: 54.5%
growth [13]: 66.7%
growth [14]: 35.8%
growth [15]: 52.3%
growth [16]: 44.3%
growth [17]: 37%
growth [18]: 33.1%
growth [19]: 4.61% (active)
growth [20]: 7.32% (active)
